The panel holds about 83,000 compounds, 20% with a hit somewhere; the sample as a whole holds those more often.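 Method: cells in 96-well plates; compound added at one concentration; 48 h incubation; percent growth measured; values under 10 scored active.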 Calls of active or inactive are those of the source.
System: HL-60(TB) leukemia
Assay: NCI-60 one-dose screen, 48 h (100 = growth as untreated, 0 = no growth, -100 = all killed)
Details: 10 µM unless noted

`O=C(O)C1(Cc2cccc(Nc3nccs3)n2)CCC(Oc2cccc(Cl)c2F)CC1` (stereo not given) was tested. Which growth did it give?
The growth was 50.7% (inactive).

How did the growth turn out when `COc1ccc(-c2cc(-c3ccc(Cl)cc3)c(C#N)c(=O)n2CCCCCC(=O)Nc2ccccc2N)cc1` was run?
The growth was -14.5% (active).

How did the growth turn out when `O=c1c2c(=NCCCN3CCCC3)cc3c(=O)n(CCCN4CCCC4)c(=O)c4c(NCCCN5CCCC5)cc(c(O)n1CCCN1CCCC1)c2c4-3` was run?
The growth was 29.9% (inactive).

For `COc1ccc(C(=O)c2cc3c(N)c(C(=O)Nc4ccccc4)sc3nc2C)cc1`, which growth is on record?
The growth was -46% (active).

`COc1ccc(N)c(N)c1` was tested. Which growth did it give?
The growth was 84.9% (inactive).

`CCCCCCCCCCCCCCCCCBr` was tested. Which growth did it give?
Its growth is 103% (inactive).

With `COc1ccc(-c2nn(-c3cccc(Cl)c3)cc2-c2cc(-c3ccc(Br)cc3)nc(N)n2)cc1` as the molecule, how does the growth read?
The growth was 88.4% (inactive).

How did the growth turn out when `O=C(/C=C\c1cccc([N+](=O)[O-])c1)/C=C/c1cccc([N+](=O)[O-])c1` was run?
The growth was 123% (inactive).

For `CN1CCCC1=Nc1ccccc1`, which growth is on record?
Its growth is 93.3% (inactive).

`Cc1nc2sc(C(=O)Nc3cccc4c3OCCO4)c(N)c2cc1C(C)O` (stereo not given) was tested. Which growth did it give?
Its growth is 8.35% (active).

With `CCN(CC)CCNC(=O)c1c(C)[nH]c(/C=C2\C(=O)Nc3ccc(F)cc32)c1C` as the molecule, how does the growth read?
Its growth is -23% (active).

`Cc1ncc(-c2ccnc(Nc3ccc(S(C)(=O)=O)cc3)n2)n1C(C)C` was tested. Which growth did it give?
Its growth is -43.2% (active).

`COc1cc2c(cc1OCCCCCOc1ccc(-n3c(C)nc4ccccc4c3=O)cc1)N=C[C@@H]1CCCN1C2=O` was tested. Which growth did it give?
Its growth is -33.8% (active).

`CC(SC(C)C(=O)N/N=C/c1cccc(Cl)c1)C(=O)N/N=C\c1cccc(Cl)c1` (stereo not given) was tested. Which growth did it give?
Its growth is 82.8% (inactive).

For `COc1ccc(-n2c(/C=C/c3ccc(O)c(OC)c3)cc(/C=C/c3ccc(O)c(OC)c3)nc2=O)cc1`, which growth is on record?
The growth was 33.7% (inactive).

For `CCN(CC)CC(O)CNc1ccc(NCC2CO2)c2c1C(=O)c1ccccc1C2=O` (stereo not given), which growth is on record?
Its growth is -25.2% (active).

Which growth does the source give for `O=C(Nc1nn2c(-c3cc(C(F)(F)F)cc(C(F)(F)F)c3)nnc2s1)C1CCCC1` here?
The growth was -53.3% (active).

For `N#Cc1ccc(C(=O)CSc2nccc(Nc3ccc(C(=O)O)cc3)n2)cc1`, which growth is on record?
The growth was 99.5% (inactive).

`CC(C)(C)c1[nH]nc2c1C(c1cc3ccccc3[nH]c1=O)Nc1cc(C(=O)Nc3ccc(Cl)cc3)ccc1N2` (stereo not given) was tested. Which growth did it give?
Its growth is 55.9% (inactive).

With `Cc1cc(NCCCNc2ccnc3cc(Cl)ccc23)nc(Nc2ccc(C(=O)N3CCCCC3)cc2)n1` as the molecule, how does the growth read?
The growth was -63.2% (active).

`O=C(COc1ccc(Cl)cc1Cl)N1N=C(c2ccc(Cl)cc2Cl)CC1(O)c1cc(F)c(Cl)cc1Cl` (stereo not given) was tested. Which growth did it give?
Its growth is -97.5% (active).

How did the growth turn out when `O=C1c2ccccc2OC=C(c2ccccc2)N1CCCCN1CCCCC1` was run?
The growth was 58.1% (inactive).

For `N=C(N)c1ccc(-c2ccc(-c3ccc4ccccc4c3)s2)cc1`, which growth is on record?
The growth was 86.7% (inactive).

For `COc1cc(C2Nc3ccccc3S2)cc(CN2CCOCC2)c1O` (stereo not given), which growth is on record?
Its growth is 80.6% (inactive).

`Nc1cc(-c2ccccc2)ccc1O` was tested. Which growth did it give?
Its growth is 49.7% (inactive).

Which growth does the source give for `CC(=O)c1c(C)[nH]c(-c2nc3ccc(N4CCN(C)CC4)cc3[nH]2)c1-c1ccc2c(c1)OCCO2` here?
Its growth is -0.621% (active).

With `C1=CN2CC(c3ccccc3)=NNC2c2ccccc21` (stereo not given) as the molecule, how does the growth read?
The growth was 81.6% (inactive).

`CCCC(C)c1cc(Cc2cc(Cl)cc(Cl)c2O)c(O)c(Cc2cc(Cl)cc(Cl)c2O)c1` (stereo not given) was tested. Which growth did it give?
The growth was 4.98% (active).

For `O=C1/C(=C/c2cn(-c3ccccc3)nc2-c2ccccc2)SC(=S)N1C1CCCCC1`, which growth is on record?
The growth was 116% (inactive).

With `O=C(NOCCO)c1ccc2cncn2c1Nc1ccc(I)cc1F` as the molecule, how does the growth read?
Its growth is 23.5% (inactive).

`CCCCCCCCCCC(C[N+](C)(C)C/C=C/c1ccccc1)C(O)c1ccccc1` (stereo not given) was tested. Which growth did it give?
The growth was -48.9% (active).

With `COc1cc(-c2n[nH]nc2-c2ccc3c(c2)OCCO3)cc(OC)c1OC` as the molecule, how does the growth read?
Its growth is -5.41% (active).

Which growth does the source give for `Cc1c(C(=O)NCCC(=O)NO)sc2ncnc(Nc3ccc(F)c(Cl)c3)c12` here?
Its growth is 103% (inactive).

With `CCOC(=O)/C=C/c1ccc([N+](=O)[O-])o1` as the molecule, how does the growth read?
The growth was -4.64% (active).

How did the growth turn out when `CCN(CC)c1ccc(Nc2ccc(CC(=O)c3ccccc3)cc2)cc1` was run?
Its growth is 97.9% (inactive).

For `O=C(c1ccc(Cl)cc1)c1ccc(Cl)cc1`, which growth is on record?
The growth was 113% (inactive).

`N#Cc1c(NC(=O)c2cccc(C(F)(F)F)c2)sc2c1CCC(=O)C2` was tested. Which growth did it give?
Its growth is -8.73% (active).

How did the growth turn out when `Cc1ccc(NC(=O)N2CCCCC2)cc1[N+](=O)[O-]` was run?
The growth was 104% (inactive).

With `Cc1cc(C)cc(NCCC#N)c1` as the molecule, how does the growth read?
The growth was 84.9% (inactive).

For `COc1ccc(C2NC3=C(CCCC3)C(C#N)(C#N)C2(C#N)C#N)cc1` (stereo not given), which growth is on record?
Its growth is 41.3% (inactive).
